Source: PubChem BioAssay (NCI)
Compounds without any hit were thinned out: in the full panel of roughly 83,000, 20% have a hit.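 Results are percent growth after 48 hours of single-concentration exposure. 100 means growth as in untreated cells, lower positive values show inhibition; negative values down to -100 show cell death.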 Unmarked numbers belong to inactive results. The source made the active and inactive calls. Rule for the calls: active = growth percent below 10; inactive = the rest.

These molecules were tested on MDA-MB-468 breast (assay: NCI-60 one-dose screen, 48 h (100 = growth as untreated, 0 = no growth, -100 = all killed)). Conditions: 10 µM unless noted.

Compound | growth
COc1ccc(-c2nc3sc(-c4ccccc4)cn3n2)cc1 | 18.7%
COc1ccc(NC(=O)CSc2nnc(-c3cc(-c4ccccc4)nc4ccccc34)n2-c2ccccc2)cc1 | 97.3%
Nc1ncnc2c1N=C(c1ccc(Cl)cc1)CC(c1cccc(Nc3ccnc4cc(Cl)ccc34)c1)N2 (stereo not given) | 75%
O=C(/C=C/c1ccccn1)c1ccccc1 | 21.3%
COc1ccc(-c2cc(-c3cccnc3)nc(S(=O)(=O)CC(=O)Nc3ccc(C)cc3)c2C#N)cc1OC | 96%
Nc1nc(Nc2ccccc2)c2ncn(Cc3cc4c(cc3Br)OCO4)c2n1 | 14.7%
COc1cccc(/C=N/Nc2nc3ccccc3s2)c1OC | 80.3%
CCCCCCCCn1ccc2cc(NC(=O)Cn3cc(CN4CCCCCC4)nn3)ccc21 | -67.2% (active)
NC(=S)N/N=C/c1ccc(OCc2ccccc2)cc1 | 47.3%
COC(=O)c1ccc(NC2=C(Cl)C(=O)c3nc(C)ccc3C2=O)cc1 | 56%
COc1cc(Cn2c(SCC(=O)Nc3cc(OC)c(OC)c(OC)c3)nc3ccccc3c2=O)cc(OC)c1OC | 72.7%
O=C(CN1CCOCC1)Nc1nc(-c2cc3ccccc3oc2=O)cs1 | 107%
C/C(=N\O)c1ccc(NC(=O)CSc2nnc(-c3cc(-c4ccc(S(C)(=O)=O)cc4)nc4ccccc34)n2-c2ccccc2)cc1 | 92.6%
O=C1C(c2ccccc2)=C(N2CCc3ccccc32)OC1(Cl)Cl | 78.4%
C/C(=C(\c1ccc(O)cc1)c1ccc(OCCN2CCCCCC2)cc1)c1ccc(Cl)cc1 | -88% (active)
Cc1cc(Nc2nc(C(=O)Nc3ccccc3)nc3ccccc23)n[nH]1 | 68.9%
C#COc1cccc(Nc2ncnc3cc(NC(=O)[C@@H](C)Cl)ccc23)c1 | 12% [6.25 µM]
N#C/C(=C\c1cn(Cc2ccccc2)c2ccccc12)C(=O)Nc1ncc(Cc2ccccc2Cl)s1 | -14.7% (active)
CS(=O)(=O)c1ccc(-c2nc3ccccn3c2-c2nc3ccc([N+](=O)[O-])cc3[nH]2)cc1 | 104%
O=C(O)c1cccc([N+](=O)[O-])c1/C=C/c1ccccc1 | 102%

Compound | growth
N#Cc1c(-c2ccc(Cl)cc2)c(C#N)c2c(C#N)c(N)nn2c1N | 80.1%
O=C1C(Nc2ccc(Br)cc2)=C(I)C(=O)c2ncccc21 | -81.4% (active)
CC(=O)[C@H]1CC[C@H]2[C@@H]3CC[C@H]4CC=CC[C@]4(C)[C@H]3CC[C@]12C | 84.7%
CSc1nnc(-c2sc3nnc(-c4ccccc4)c(-c4ccccc4)c3c2O)o1 | 78.9%
CC(C)(C)OC(=O)NCCc1ccc(N)cc1 | 94.3%
COc1cccc(/C=C2\COc3ccc(O)cc3C2=O)c1OC | 43.9%
CC[C@]1(O)C[C@H]2CN(CCc3c([nH]c4ccccc34)C(C(=O)OC)(c3cc4c(cc3OC)N(C)[C@H]3[C@@](O)(C(=O)OC)[C@H](OC(C)=O)[C@]5(CC)[C@@H]6C[C@@H]6CN6CC[C@]43[C@@H]65)C2)C1 (stereo not given in full) | 28.1%
CCC(CO)Nc1nc2ccc(Cl)cc2c2ccccc12 (stereo not given) | 33%
CCOC(=O)/C=C1\S/C(=N\Nc2cc(=O)[nH]c3ccc(Br)cc23)N(c2ccccc2)C1=O | 56.1%
COc1cc(/C=N/n2cnc3oc(-c4ccccc4)cc3c2=N)cc(CN2CCOCC2)c1O | 83.2%
O=C(CCCSc1nc(-c2ccc(Cl)cc2)cc(-c2ccc(Cl)cc2)n1)NO | -49.5% (active)
CN1CC=C(c2cc(NC(=O)Nc3ccc(Oc4ccnc(NC(=O)C5CC5)c4)c(F)c3)cc(C(F)(F)F)c2)CC1 | -30.3% (active)
CC(C)(C)C1CCC(=NO)CC1 (stereo not given) | 94%
O=C1/C(=C/c2ccc(Cl)cc2)CN(Cc2cn(CCCNc3ccnc4cc(Cl)ccc34)nn2)C/C1=C\c1ccc(Cl)cc1 | -69.8% (active)
C#CCOc1cccc(Nc2ncnc3ccc(NC(=O)C=C)cc23)c1 | -25.7% (active)
COc1ccc2sc(-n3nc4nc5n(c(=O)c4c3N)-c3ccccc3Sc3ccccc3-5)nc2c1 | 88.9%
COC(=O)[C@]1(C)CCC[C@]2(C)[C@H]3C[C@@H]4[C@H]5[C@@H]6CC/C(=N\OCC/C(N)=N/O)[C@H]5[C@@]3(CC[C@H]21)CC4(C(C)C)O6 | 64.1%
C#CCn1cnc2cnc(Nc3cccc(NC(=O)C=C)c3)nc21 | 55.1% [6.25 µM]
O=C(/C(=C/c1ccccc1)CN1CCCCC1)c1ccccc1 | -72.8% (active)
Cc1[nH]c(/C=C/C(=O)c2ccc(C(F)(F)F)c(F)c2)c(C)c1C(=O)NCC(C)C | 93.6%
